GCN5L2 inh – GCN5L2 (KAT2A) acetyltransferase inhibition; Q92830; GCN5L2 HAT assay, ThioGlo1 CoA-SH fluorescence; Potency, µM (top dose mostly 58.9 µM), without a hit: top-dose activity change, negative = inhibition, hits mostly inhibitors; 0.21% of 390,000 active; AID 504327; also: potency is read from the fitted curve at half-maximal effect; % is scaled to controls: 0 for no effect and ±100 for the full control effect
Target sequence (Q92830 whole entry, looked up): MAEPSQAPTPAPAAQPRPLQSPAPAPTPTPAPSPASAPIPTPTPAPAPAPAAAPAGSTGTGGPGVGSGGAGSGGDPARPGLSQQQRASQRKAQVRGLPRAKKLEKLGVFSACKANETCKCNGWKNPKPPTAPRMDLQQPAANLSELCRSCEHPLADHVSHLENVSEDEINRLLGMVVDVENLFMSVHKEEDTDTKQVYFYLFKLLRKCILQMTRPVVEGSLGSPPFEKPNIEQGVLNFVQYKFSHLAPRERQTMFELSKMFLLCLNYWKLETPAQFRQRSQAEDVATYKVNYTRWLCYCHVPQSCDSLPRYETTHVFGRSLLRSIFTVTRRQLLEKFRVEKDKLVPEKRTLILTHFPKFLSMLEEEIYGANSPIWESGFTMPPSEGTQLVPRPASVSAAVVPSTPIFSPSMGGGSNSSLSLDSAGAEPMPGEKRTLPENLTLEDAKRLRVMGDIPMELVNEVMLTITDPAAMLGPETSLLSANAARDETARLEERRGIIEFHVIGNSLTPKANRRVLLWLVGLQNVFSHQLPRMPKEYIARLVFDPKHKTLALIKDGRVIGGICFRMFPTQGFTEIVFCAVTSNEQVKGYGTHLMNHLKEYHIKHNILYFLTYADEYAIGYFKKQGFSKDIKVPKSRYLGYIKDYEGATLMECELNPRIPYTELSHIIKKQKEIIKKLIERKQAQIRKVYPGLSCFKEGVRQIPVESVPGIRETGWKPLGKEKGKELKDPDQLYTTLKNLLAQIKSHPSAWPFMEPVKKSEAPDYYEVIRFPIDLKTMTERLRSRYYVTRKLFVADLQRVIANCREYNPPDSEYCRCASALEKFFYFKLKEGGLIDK
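GCN5L2 (20nM final) in 50mM HEPES, 0.1mM EDTA pH 7.5, 0.01% Tween-20 was preincubated 15 min at room temperature with compound, then given ThioGlo1 (50uM), H3(1-25) peptide (75uM) and acetyl-CoA (70uM); CoA-thiol fluorescence (Ex340/Em540) was read at 0 and 20 min.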
PI5P4Ka inh – blocks human PI5P4K alpha kinase activity; PI5P4Kalpha enzyme, ADP-Glo luminescence, 60 min; active compounds read low; max response, %; 1.2% of 330,000 active; active = max response of -50% or lower; inconclusive = between -30% and -50%; inactive = -30% or higher; also: value at the top dose of about 77 µM; % is scaled to controls: 0 for no effect and ±100 for the full control effect
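Compounds were pin-transferred onto PI5P4Kalpha and substrate in HEPES pH 7.4 buffer with EGTA, CHAPS and 5% DMSO. ATP (5 microM final) started the reaction, which ran 60 minutes at room temperature before ADP-Glo detection.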
BAZ2B inh – inhibitors of human BAZ2B bromodomain | AlphaScreen BAZ2B-H3K14Ac peptide displacement | Potency, µM (series often up to 114 µM), for inactives: at the top dose activity change, negative = inhibition, usual class: inhibitors | 4.4% of 360,000 active | AID 504333; also: potency is read from the fitted curve at half-maximal effect; % is scaled to controls: 0 for no effect and ±100 for the full control effect; nearly all actives have a fitted effect of over 60% in size
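AlphaScreen displacement: compounds (up to 110uM) incubated 30 min at room temperature with a preformed 50 nM BAZ2B/50 nM biotinylated H3K14Ac peptide complex in PBS pH 7.4 with Tween-20. Donor and acceptor beads at 10 ug/mL final added, 20 min light-protected before reading.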
HP1b chromo inh – blocks HP1-beta chromodomain binding to methylated histone tails. Potency, µM (series often up to 114 µM), inactives show at the highest dose activity change, negative = inhibition, hits mostly inhibitors. AlphaScreen HP1-beta / biotin-H3K9me3 peptide binding. P83916. 0.56% of 390,000 active; also: potency is read from the fitted curve at half-maximal effect; nearly all actives have a fitted effect of over 70% in size
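AlphaScreen: HP1-beta (50 nM) preformed 30 min with biotin-H3(1-18)K9me3 peptide (50 nM) in PBS pH 7.4, 0.01% Tween-20. Compound added for 30 min at RT, then streptavidin donor/nickel chelate acceptor beads (10 ug/mL) for 30 min.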
JMJD2A Tudor inh – blocks the human JMJD2A Tudor domain; AlphaScreen JMJD2A-Tudor / H3K4me3 peptide binding; O75164; 4.4% of 390,000 active; Potency, µM (titrated, usually from 114 µM), inactives show top-dose activity change, negative = inhibition, hits mostly inhibitors; also: potency is read from the fitted curve at half-maximal effect; % is scaled to controls: 0 for no effect and ±100 for the full control effect; nearly all actives have a fitted effect of over 50% in size
PLK1 PBD block – inhibitors of human PLK1 polo-box domain binding; AID 720504; Potency, µM, for the others: max response, negative = inhibition, most hits filed as inhibitors; 2.8% of 360,000 active; Plk1 PBD binding of FITC phosphopeptide, fluorescence polarization; P53350; also: potency is read from the fitted curve at half-maximal effect; series mostly up to about 57 µM; % is scaled to controls: 0 for no effect and ±100 for the full control effect; nearly all actives have a fitted effect of over 65% in size
Starred values were filed as active, the others as inactive; ? = inconclusive; nt = not tested or not shown; [ ] = dose if it differs, or a comment. This is a sample that favours compounds with a hit; in the whole collection about 7% have one here. Unless noted, calls follow the shape of the dose curve; as a rule, active = well fitted curve in the direction sought with a large enough effect; inconclusive = small, poorly fitted or top-dose-only effect, or another doubt; inactive = no such curve, though single readings can be large; an effect the other way counts as inactive or inconclusive.

SMILES	GCN5L2 inh	PI5P4Ka inh	BAZ2B inh	HP1b chromo inh	JMJD2A Tudor inh	PLK1 PBD block
O=C(CC1N=C2c3ccccc3N=C(SCc3ccc(F)cc3)N2C1=O)NC1CCCCC1 (stereo not drawn)	-4%	nt	-3%	57%	-20%	nt
Cc1cccc(-c2n[nH]c(=S)n2Cc2ccccc2)c1	-10%	6	-31%	9%	40µM*	-13%
COc1ccccc1-c1nc(C#N)c(N2CCC(Cc3ccccc3)CC2)o1	2%	-9	-1%	?	?	-10%
CC(C)NC(=O)C1(c2ccccc2)CC1(Cl)Cl (stereo not drawn)	2%	-2	1%	-7%	-18%	13µM*
O=C1N=C(N2CCCC2C(=O)O)S/C1=C\c1ccco1 (stereo not drawn)	-7%	?	79µM*	?	?	3.4µM*
CC1CCCC(NC(=O)c2ccc(COc3ccccc3)o2)C1C (stereo not drawn)	?	0	-18%	44%	-1%	-1%
O=C(N/N=C/C=C/c1ccco1)c1ccncc1	?	-28	8%	?	79µM*	-3%
Cn1c(=O)c(=O)n(C)c2cc(N3CCOCC3)c(NS(=O)(=O)c3ccc([N+](=O)[O-])cc3)cc21	-17%	?	79µM*	13%	?	19µM*
Clc1ccc(-c2nn3c(-c4cc(-c5ccccc5)n[nH]4)nnc3s2)cc1	nt	nt	nt	10%[57 µM]	12%[57.1 µM]	nt
COc1ccc(CN2C(=O)c3ccccc3C2C(=O)NC2CCCC2)c(OC)c1 (stereo not drawn)	-2%	nt	16%	11%	-7%	-4%
CC(C)(C)c1cc(Br)c(O)c(N=Nc2ccc(S(=O)(=O)N3CCOCC3)cc2)c1	-11%	-2	7.9µM*	?	5.6µM*	5%
Cc1nnc(N2C(=O)C(O)=C(C(=O)c3ccco3)C2c2cccc([N+](=O)[O-])c2)s1 (stereo not drawn)	-8%	0	-12%	29%	-28%	-6%
O=C(OCCC12CC3CC(CC(C3)C1)C2)c1ccc(NCc2cc(O)ccc2O)cc1	nt	-59*	nt	?	25µM*	-14%
Cc1cccc(OCc2nc(C#N)c(N3CCCC3)o2)c1	-5%	3	40µM*	?	-35%	1%
COc1cc(CNCc2ccccc2)ccc1OCC(O)c1ccccc1 (stereo not drawn)	-1%	-10	?	-8%	20µM*	-6%
COc1ccc(/C(C)=N/NC(=O)c2ccccc2OCc2ccccc2)c(OC)c1	-7%	?	-38%	-21%	18µM*	19µM*
O=c1c2ccccc2nc(COc2ccccc2)n1/N=C/c1ccc(O)cc1O	-12%	3	?	-8%	-36%	0%
CCN(CC)S(=O)(=O)c1ccc(N2CC(C(=O)N3Cc4ccccc4CC3C(N)=O)CC2=O)cc1 (stereo not drawn)	-5%	-12	nt	65%	-23%	-6%
Cc1ccc(N2CCN(C(=O)c3ccc(Nc4nc5ccccc5n5nnnc45)cc3)CC2)c(C)c1	0%	nt	2%	35%	-9%	nt
Cc1ccc2cccc(OC(=O)/C=C\c3ccccc3)c2n1	-3%	0	-11%	21%	20µM*	-4%
CCN1C(=O)/C(=C\C=C\c2ccccc2[N+](=O)[O-])SC1=S	-13%	-3	nt	?	?	-2%
CCN(CC)CCCNC(=O)c1ccc(Cl)c(S(=O)(=O)Nc2ccccc2OC)c1	-1%	0	3%	12%	5%	-5%
Cc1[nH]n(-c2ccccc2)c(=O)c1N=Nc1nccs1	-7%	nt	32µM*	-25%	?	-14%
COc1ccccc1C(C)Nc1ccc(S(=O)(=O)N2CCN(C)CC2)cc1[N+](=O)[O-] (stereo not drawn)	-7%	2	40µM*	?	35µM*	1%
COc1cccc(-n2cc(C(=O)OCc3ccc(Cl)cc3)c3ccccc3c2=O)c1	-10%	nt	7%	21%[57 µM]	-2%	nt
SMILES	GCN5L2 inh	PI5P4Ka inh	BAZ2B inh	HP1b chromo inh	JMJD2A Tudor inh	PLK1 PBD block
N#Cc1nc(-c2ccco2)oc1N1CCN(Cc2ccccc2)CC1	-11%	10	50µM*	-24%	?	-3%
Cc1cc(C(=O)CSc2nnnn2-c2ccccc2)c(C)n1-c1ccc2c(c1)OCO2	-6%	-9	-32%	19%	-22%	-8%
c1ccc(COc2ccc(OCCCN3CCCC3)cc2)cc1	-4%	8	50µM*	-9%	20µM*	-6%
COCCN(CCOC)S(=O)(=O)c1ccc(C(=O)Nc2nc(C)c(C(C)=O)s2)cc1	-6%	nt	-3%	16%	-18%	-12%
CC(NC(=O)c1ccc(S(=O)(=O)C(F)F)cc1)c1ccccc1 (stereo not drawn)	1%	-12	-8%	-7%	?	24µM*
CC(=O)c1cccc(NC(=O)CSc2nc(=O)n(Cc3ccco3)c3c2CCC3)c1	1%	nt	?	-8%	-25%	nt
C/C(=N\OCc1nc2ccccc2c(=O)n1/N=C/c1cc([N+](=O)[O-])ccc1O)c1ccccc1	-19%	-54*	-38%	-5%	-29%	-13%
O=S(=O)(Cc1ccc(Cl)cc1)N1CCN(Cc2ccc3c(c2)OCO3)CC1	-5%	1	-9%	14%	-8%	-4%
CCCC(=O)Nc1ccc(C(=O)NNC(=S)NC(=O)c2ccc(Br)o2)cc1	-8%	-22	5%	?	-4%[11.4 µM]	24µM*
COC(=O)c1ccccc1NC(=O)Cn1c(=O)n(CCCC(=O)NCc2ccccc2OC)c(=O)c2ccccc21	-1%	nt	2%	26%	14%	nt
O=C(c1ccco1)N1CCN(CCCCN2C(=O)c3ccccc3C2=O)CC1	?	nt	17%	40%	-12%	-12%
CC(=O)N1N=C(c2ccc(Cl)cc2)CC1c1ccc([N+](=O)[O-])cc1 (stereo not drawn)	-2%	-3	-7%	6%	-26%	-10%
CCOC(=O)N1CCN(C(=O)Cc2ccccc2[N+](=O)[O-])CC1	-6%	-2	-18%	17%	-13%	-13%
Cn1c(=O)c2c([nH]c(=S)n2Cc2ccc(Cl)cc2)n(C)c1=O	?	-5	22µM*	?	5.6µM*	11µM*
CC1CCCCN1C(=O)CSc1nc(C2CC2)nc2c1cnn2-c1ccccc1 (stereo not drawn)	-11%	nt	7%	-15%	-15%	27µM*
CCOc1cc(/C=C2/C(=O)ON=C2C)ccc1OCc1ccccc1	-2%	-1	-38%	24%	-1%	1.5µM*
O=C(O)CSC1=NC(=Nc2ccc(Cl)cc2)C2(CCCCC2)N1c1cccc(C(=O)O)c1	-3%	-7	?	?	22µM*	1%
Cc1ccc(C(C)(c2ccc(N)cc2)c2ccc(N)cc2)cc1	nt	13	nt	?	50µM*	-9%
COc1ccc(-c2cc(C3CCN(Cc4ccc([N+](=O)[O-])cc4)CC3)[nH]n2)cc1	-21%	33	?	?	45µM*	-13%
Cc1cccc(-n2cnc(C(=O)NNC(=S)Nc3ccc(Cl)cc3)c2)n1	-3%	-4	11µM*	19%	35µM*	-17%

Assay outcomes (PubChem BioAssay)
